Reference: the supplement of paper PMC3334620
Whole data set: some 33,000 sequences, median “E-score (-0.5 to 0.5)” near -0.013, cut for the highest 2% near 0.3. The sample holds the highest values, similar sequences and a random draw of the others, so the mix is not that of the screen.

These sequences were tested against T1, Msn1 (UniProt P22148) (assay: PBM E-score (8-mer binding enrichment) (E-score (-0.5 to 0.5)); higher = stronger / more preferred TF binding). Conditions: protein concentration: 200 nM; construct: GST-full length.
T1 sequence: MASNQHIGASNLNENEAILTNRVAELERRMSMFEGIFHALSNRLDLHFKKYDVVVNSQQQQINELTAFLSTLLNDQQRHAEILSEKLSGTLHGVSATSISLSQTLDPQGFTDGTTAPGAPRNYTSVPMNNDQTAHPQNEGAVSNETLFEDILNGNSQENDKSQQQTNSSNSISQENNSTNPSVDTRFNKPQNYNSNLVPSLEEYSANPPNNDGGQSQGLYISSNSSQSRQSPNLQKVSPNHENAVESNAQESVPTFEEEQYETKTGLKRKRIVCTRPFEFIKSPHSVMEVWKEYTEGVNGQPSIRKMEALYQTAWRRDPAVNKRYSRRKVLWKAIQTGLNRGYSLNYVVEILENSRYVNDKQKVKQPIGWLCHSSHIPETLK
Procedure, shortened: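 E-scores (a modified Wilcoxon-Mann-Whitney statistic) were assigned by the Universal PBM Analysis Suite to every ungapped eight-base word pooled with its reverse complement. The input came from universal all-10-mer Agilent arrays made double-stranded by primer extension and probed with GST-tagged yeast transcription factors at about 100-200 nM. Fluorescent anti-GST detected bound protein, and masliner normalised the scans.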

Sequence | PBM E-score
CAACCATG | 0.0589
TGGGACCA | -0.117
AGGGGACC | -0.207
GCGTCTGA | -0.101
CGTCATAA | 0.122
TGGACTAA | 0.183
ACTCTCCG | -0.11
CGCACTTA | -0.0705
GCTCAAGA | -0.102
TAATGACA | 0.307
ACGGACGA | 0.0949
CGTGACAG | 0.0649
GTAGGAGA | -0.204
AAGTCACA | 0.127
CCATGTCC | 0.434
ATCCATAA | 0.124
CGCTCTAC | -0.0195
CGAGCTAA | -0.0305
ATGTCGCA | 0.38
CAAATGTG | 0.229
TACATTGA | 0.105
CTATGTCA | 0.167
AATTGGAC | 0.342
ACCCTGAG | -0.0157
ATTGTCGA | 0.144

Sequence | PBM E-score
TCTGACAA | 0.198
AGGGACAC | 0.45
GAAGGATA | -0.142
CCTGGACA | 0.417
AGACAAGC | 0.307
GTTGGAAA | 0.165
CCGTGTCG | 0.00655
ATGTCGAG | 0.162
GCCTGACC | -0.234
ACTGGACT | 0.105
CGTATTGA | -0.0137
ACATTGTC | 0.411
GGAGGAGA | -0.179
GACCTATC | 0.0973
TCAGACCA | -0.0852
GTAGTACA | 0.167
ATGTCTCC | 0.302
GAACGTCC | 0.206
CTGTCCAA | 0.287
ATTATAAA | 0.17
GCTTCTTA | -0.0464
GTGGACAC | 0.356
CATATGTA | 0.245
AATTAATT | 0.168
GCATATGC | -0.0698

Sequence | PBM E-score
AGGATGTC | 0.398
CGGGAGGA | -0.0135
CCTGTCCG | 0.117
CAATAAGC | 0.00863
CTGGGAAA | -0.203
AAGGACCA | -0.0926
GACATCTA | 0.404
ATAGCATG | -0.207
AATTGTCT | 0.406
ATCCCGTC | -0.0856
AGTGGGAC | 0.118
ATTAGTCC | 0.349
GACACATA | 0.361
CGGTACAA | 0.311
TGCTGACA | 0.125
GATTTTCA | 0.209
GGACTTAC | 0.273
AATTGGAT | 0.157
AAAGATAT | 0.113
GTTGACAA | 0.269
AAATATGC | -0.0194
AGATCGCT | -0.0127
GATCTTAC | 0.00117
GAGACAAC | 0.203
AGTCAGGC | 0.0431

Sequence | PBM E-score
CCGACAAA | 0.42
TGCACACA | 0.0221
AATTCCTC | -0.0412
CCAAATTC | 0.0869
GATTGTGC | -0.0365
AGCATGTA | 0.0635
CGCCGGCG | 0.204
CCCTCGAG | -0.11
CATAGATA | 0.126
ATTTCTCG | 0.255
CGACTTCA | 0.0948
ATGGACAG | 0.251
ACAGGACG | 0.0345
CGCTATGC | -0.215
AAGACACG | 0.248
GCCGGTAA | 0.146
AGTAAGCG | -0.082
CATGTCGC | 0.237
AGCTACGA | -0.11
ATGGACCA | 0.114
GCGTATCC | -0.037
AGACATAA | 0.373
ACATGCCT | -0.119
GTCATTGA | 0.0439
ACACGGAG | 0.00035

Sequence | PBM E-score
GCACAATA | -0.126
CACATTCC | 0.0503
AAGTACCA | 0.107
ACGAGCTG | 0.0278
ACTTTTGA | 0.208
GTTGAATA | 0.0705
CGCTGACA | 0.314
CTCTTGTC | 0.339
GTGTACAA | 0.32
ATTGTCGG | 0.318
GGGACGAA | 0.187
ACGATCCC | -0.232
AATTGTTC | 0.245
CCGACATC | 0.0379
AGATCCTC | -0.125
TAGGACTA | 0.257
ATGGACGA | 0.273
GGTTTGCA | -0.172
TAGTTGCA | 0.0158
GCTTGTCC | 0.454
AAGACAAT | 0.409
ATGGGCAA | 0.0683
CCATTTCA | -0.106
GAATTGCC | 0.0969
CACAATTA | 0.128

Sequence | PBM E-score
ATATATTG | -0.172
GAAATGTC | 0.487
CAATGAAA | 0.0415
CTAGACAG | 0.00829
AGTACCAA | 0.175
AAGCTAAA | 0.12
CTTGTCCA | 0.464
AGGAAATC | 0.0408
GCGGCTCC | -0.285
CGACAGGC | -0.152
AGACATCT | 0.29
AAAAGTCA | 0.194
ATGAGTGA | 0.12
ATTAGTCA | 0.0896
AAATGTGG | 0.147
CACAATCC | 0.119
GACATACA | 0.414
CTAGACAC | 0.0417
AGACAAAG | 0.364
ACAAATAG | 0.322
AACATTGC | -0.162
ATGTACAC | 0.268
AATGCGGG | 0.145
GCAAATGA | -0.0127
AATATTGC | 0.218

Sequence | PBM E-score
CCAAATGA | 0.05
CTATTTCC | 0.063
ACAGACAC | 0.288
CTGGGACC | -0.269
ACAAATTG | 0.301
CGGCTTAC | 0.051
GCGCGCGA | 0.0948
ATGTCGTG | 0.337
ACTCTCCA | -0.0814
TAATGTAA | 0.114
CGCAGACA | 0.323
ACATTTAA | 0.324
CGTACGGC | -0.134
AGGTCCCA | -0.081
ACTTGTAT | 0.145
CAGGACGC | 0.00853
AATGACAT | 0.42
CTGTGTCA | 0.02
CAGAATGC | -0.094
ACACCTAC | -0.04
AGGATGTG | -0.0903
GAGCCTTA | -0.168
CTCGATGA | -0.0098
AGCCCGCG | -0.185
ATAAAATC | 0.0924

Sequence | PBM E-score
GACCCCCA | -0.377
GTGTCATA | 0.292
GTGTCTCA | 0.286
AGGTCCGA | 0.132
CAGTGTCC | 0.348
ACTCCCTC | -0.312
TGTAGACA | 0.261
CGCGACAG | -0.00106
ACACAGGT | 0.0743
ACACTGTC | 0.165
CTGGACAG | 0.0403
GAGACACA | 0.272
AGCTGGTC | -0.0428
CTTCCACC | -0.298
ACGGGCGG | -0.141
AGGTCACC | -0.0357
GTTTAATA | 0.315
CCTGCAAA | -0.188
ACACCGTG | -0.05
AACTTGAT | 0.321
ATTTAATG | 0.202
AACGAGTC | -0.0621
GTATGACA | 0.294
AGAAGCTA | -0.135
GCCCGCAA | -0.0655

Sequence | PBM E-score
AGACAAAA | 0.437
AAGCAAGG | -0.0227
CGTGCAGC | -0.0365
GACGACAA | 0.299
CATTATGC | -0.00798
CGGTGTCC | 0.304
TATGTCCA | 0.465
ATGTCTGA | 0.425
AATTTCCT | 0.0244
CGGTTAGA | -0.22
AGGTTAAC | -0.0876
CACAAGAA | 0.105
AGGGACGC | -0.0191
TAGAGACA | 0.377
ATCGTCCA | -0.0991
GAGACGAA | -0.0182
ACGTGCTA | -0.167
TAAGGACA | 0.481
ATCCGGAC | 0.297
